# Out of some 67,000 compounds screened, about 300 (0.45%) showed an effect of 50% or more. Many of the other results were omitted from the sample, so strong results are more common in it than they were.
# Target: Polyketide synthase Pks13 (Mycobacterium tuberculosis (strain ATCC 25618 / H37Rv)) (UniProt I6X8D2)
# Assay: Mycobacterium tuberculosis Polyketide synthase 13 Thioesterase (PKS13)
# Assay type: functional
# Set-up: scale not given: in the data most compounds retested in dose-response had high values
# Conditions: 30 µM
# Sequence of Polyketide synthase Pks13 (Mycobacterium tuberculosis (strain ATCC 25618 / H37Rv)) (I6X8D2 whole entry): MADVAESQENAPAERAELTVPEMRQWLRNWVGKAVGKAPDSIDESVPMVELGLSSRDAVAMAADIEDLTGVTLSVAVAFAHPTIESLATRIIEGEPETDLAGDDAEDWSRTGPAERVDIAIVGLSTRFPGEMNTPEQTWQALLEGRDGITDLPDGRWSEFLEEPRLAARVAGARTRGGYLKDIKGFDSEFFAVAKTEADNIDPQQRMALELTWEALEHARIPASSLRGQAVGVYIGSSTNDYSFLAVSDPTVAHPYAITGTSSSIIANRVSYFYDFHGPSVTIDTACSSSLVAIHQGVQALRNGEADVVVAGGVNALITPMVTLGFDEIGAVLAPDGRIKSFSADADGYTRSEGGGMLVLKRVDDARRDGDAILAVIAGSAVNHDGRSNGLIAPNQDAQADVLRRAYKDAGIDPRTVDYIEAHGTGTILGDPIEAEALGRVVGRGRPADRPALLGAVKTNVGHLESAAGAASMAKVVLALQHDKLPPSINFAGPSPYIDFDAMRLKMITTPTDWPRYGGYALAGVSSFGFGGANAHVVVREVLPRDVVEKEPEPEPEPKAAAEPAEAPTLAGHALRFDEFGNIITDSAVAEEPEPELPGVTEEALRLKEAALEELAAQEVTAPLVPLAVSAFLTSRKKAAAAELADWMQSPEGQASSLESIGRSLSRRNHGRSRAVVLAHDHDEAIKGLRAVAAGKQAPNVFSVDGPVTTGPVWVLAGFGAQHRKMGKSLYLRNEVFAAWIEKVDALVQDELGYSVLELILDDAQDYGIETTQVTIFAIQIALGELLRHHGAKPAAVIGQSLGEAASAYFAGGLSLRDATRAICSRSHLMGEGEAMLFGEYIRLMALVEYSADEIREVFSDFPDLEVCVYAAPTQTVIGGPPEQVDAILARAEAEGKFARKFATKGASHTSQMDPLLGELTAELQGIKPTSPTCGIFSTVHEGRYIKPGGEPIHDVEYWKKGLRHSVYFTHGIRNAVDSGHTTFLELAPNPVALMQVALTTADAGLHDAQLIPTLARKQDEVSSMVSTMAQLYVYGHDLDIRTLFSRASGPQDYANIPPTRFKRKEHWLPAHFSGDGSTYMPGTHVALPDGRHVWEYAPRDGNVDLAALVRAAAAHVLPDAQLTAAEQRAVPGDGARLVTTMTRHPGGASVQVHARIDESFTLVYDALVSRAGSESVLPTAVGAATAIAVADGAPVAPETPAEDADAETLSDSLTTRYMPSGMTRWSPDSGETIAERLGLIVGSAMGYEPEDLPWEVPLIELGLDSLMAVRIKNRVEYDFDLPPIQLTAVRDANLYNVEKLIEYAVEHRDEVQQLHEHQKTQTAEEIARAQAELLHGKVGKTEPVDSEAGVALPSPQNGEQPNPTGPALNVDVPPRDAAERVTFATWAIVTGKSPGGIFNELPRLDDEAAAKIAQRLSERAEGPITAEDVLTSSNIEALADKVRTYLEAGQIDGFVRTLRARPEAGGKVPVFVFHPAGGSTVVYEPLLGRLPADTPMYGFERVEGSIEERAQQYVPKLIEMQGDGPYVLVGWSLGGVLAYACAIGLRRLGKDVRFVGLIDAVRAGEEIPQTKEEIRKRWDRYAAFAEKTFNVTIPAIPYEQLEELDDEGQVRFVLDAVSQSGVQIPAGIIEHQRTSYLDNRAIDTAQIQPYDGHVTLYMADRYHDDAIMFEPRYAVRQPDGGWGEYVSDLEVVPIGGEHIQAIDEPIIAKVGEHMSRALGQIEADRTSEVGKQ
row,SMILES,Percent Effect [%]
1,COCc1noc(-c2ccc(N(C)Cc3ccc(C)o3)nc2)n1,69.6
2,CS(=O)(=O)CCCSc1n[nH]c(-c2ccc3c(c2)CCC3)n1,66.3
3,COc1cccc(-c2noc(-c3ccc(NCC(C)C)nc3)n2)c1OC,66
4,COCCc1noc(-c2cn(CCc3ccccc3)nn2)n1,62.2
5,CNS(=O)(=O)c1csc(C(=O)N(C)Cc2sccc2C)c1,-17.6
6,Cc1cc(CN(C)C(=O)c2ccc(N(C)C)nc2)no1,-10.8
7,NC(=O)C1CCN(c2cncc(-n3cccn3)n2)CC1,9.01
8,Cc1cc(C)c2cc(CNCc3ccccc3)c3nn(C)c(=O)n3c2c1,-72.8
9,Cc1cc(C)n(-c2cncc(NCCNC(=O)CC3CCCC3)n2)n1,-10.3
10,Cc1noc(C)c1CCC(=O)NCC1(O)CCN(c2ccccn2)C1 (stereo not drawn),1.81
11,Cc1cc2c(N)nc(=O)n(CC(=O)Nc3ccccc3)c2s1,61
12,O=C1CO[C@H]2CN(C3CCOCC3)C[C@H]2N1Cc1ccc(F)cc1,18.6
13,CC(=O)N1CCC(c2cc(C(F)(F)F)n3ccnc3n2)CC1,41.8
14,COc1ccc(CCNC(=O)C(C)Nc2cccc(C)c2C)cc1 (stereo not drawn),10.4
15,Cc1ncsc1CN1C[C@H](C(=O)NCC2CC2)[C@@H]2CCO[C@@H]2C1,-19.8
16,COCCN1C(=O)[C@]2(CC[C@@H]3CN(C(=O)NCC(C)C)C[C@@H]32)N=C1C,-6.17
17,CNC(=O)c1cnc(/C=C/c2cc(OC)cc(OC)c2)s1,54.2
18,CN(C)C(=O)CN1C[C@@H]2CC[C@H](C1)N(C(=O)CCn1cncn1)C2,-4.82
19,Cc1cccc(CN2CC[C@H]3OCC[C@@]3(C(=O)N3CCCO3)C2)n1,8.33
20,c1ccc2oc(CN3CCCCC3Cn3cncn3)nc2c1 (stereo not drawn),-0.333
21,CCn1cc(-c2cc(-c3ccn(C)c3)nc(N)c2C#N)cc1C#N,58.3
22,Cc1nc(-c2ccc(Cl)s2)sc1C(=O)O,11.9

row,SMILES,Percent Effect [%]
1,O=C([C@H]1COC[C@H]2CN(C3CCOCC3)C[C@H]21)N1CCCCO1,-4.79
2,COCCN1CCCC2(CCN(c3ncnc(C)c3C)C2)C1=O (stereo not drawn),6.43
3,CC(C)N(C)C[C@H]1C[C@@H]2CN(Cc3ccco3)C[C@@H]2O1,-28.7
4,Cc1noc([C@]23COC[C@H]2CN(C(=O)COC2CCCC2)C3)n1,-5.31
5,Cc1nnc([C@H]2CCN(CCCc3ccccc3)C2)o1,8.46
6,CCNC(=O)NCCCn1nc2ccccn2c1=O,0.265
7,CN1CCS(=O)(=O)[C@@H]2CCN(C(=O)CC(C)(C)C)CC[C@@H]21,-26
8,CN(C)c1ncc2c(n1)C1(CCN(Cc3cccnc3)C1)COC2 (stereo not drawn),-30.2
9,CCCOc1ccc(CNc2cncc(-n3cccn3)n2)cc1,34.6
10,CS(=O)(=O)NCc1cc(-c2cc(F)cc(F)c2)nc(N2CC[C@H](O)C2)n1,147
11,CC(C)N(CC(N)=O)C(=O)c1cnc(-c2ccc3c(c2)OCO3)s1,71.9
12,Cc1nc([C@H]2C[C@@H]3CCN(Cc4scnc4C)C[C@H]3O2)no1,-27.4
13,N#Cc1cccnc1N1CCCC(CO)(CCOc2ccccc2)C1 (stereo not drawn),-13.7
14,Cc1cc(CN(C)C(=O)c2ccc(C(F)(F)F)nc2)no1,-4.93
15,CNc1cc(C)nc(NCc2cc(C)cc3c(C)c(C)[nH]c23)n1,13
16,CCOc1cccc(CNc2cncc(-n3cccn3)n2)c1,-63.1
17,COc1ccc2nc(C3CC3)cc(C(=O)NCc3noc(C)n3)c2c1,83.5
18,CCOc1cc(C(=O)n2cccn2)cc(OCC)c1OCC,21.5
19,O=C([C@@H]1C[C@@H]2CCN(Cc3ccccn3)C[C@H]2O1)N1CCCO1,-7.04
20,Cc1nccc(N2CC[C@@H]3[C@@H](CCC(=O)N3CCc3ccccc3)C2)n1,-11
21,CCCSCC(=O)N1C[C@H]2CC[C@@H]1CN(c1ncccn1)C2,-17
22,Nc1nccnc1CC1CCCN(Cc2c[nH]c3ccccc23)C1 (stereo not drawn),15.3

row,SMILES,Percent Effect [%]
1,COc1ccccc1N1CCC(CNCc2cccc(C#N)c2)C1 (stereo not drawn),14.1
2,CC(C)c1cc(N2CCC(N)CC2)n2nccc2n1,61.4
3,CN(C)C(=O)c1nnc2ccc(N3CCOCC3)cc2n1,11.7
4,Cc1ccc(S(=O)(=O)N2CC[C@H]3CO[C@H](CN(C)C)[C@H]3C2)cc1,-8.17
5,O[C@]12CCNC[C@H]1CN(c1nccc3ccccc13)CC2,-2.31
6,COc1ncc(-c2cc(-c3ccn(C)c3)nc(N)c2C#N)cn1,9.8
7,COc1ncccc1CN1C[C@@H]2COC[C@]2(CNS(C)(=O)=O)C1,1.01
8,CS(=O)(=O)N1CC[C@H]2OCC[C@@]2(C(=O)NCc2ccccn2)C1,-5.05
9,CC(C)c1cc(N2CC[C@H](F)C2)n2nccc2n1,-11.1
10,CCC(=O)N1CCN(C(=O)c2cn3ccsc3n2)[C@H]2CS(=O)(=O)C[C@H]21,-15.8
11,NC(=O)c1cc(C2CC2)nc2ccc(F)cc12,87.8
12,Cc1nc(C(=O)N(C)CC(F)(F)C(F)(F)F)c2ccccn12,132
13,Cc1cc(N2CCCC2c2cncc(N(C)C)n2)ncn1 (stereo not drawn),-0.232
14,CC(C)COC1CC2(CCN(C(=O)Cc3ccccn3)CC2)C1,0.268
15,COCCN1C[C@@H]2CCCO[C@@H]2[C@H](N(C)Cc2ccco2)C1,-24.6
16,CCN(CC)C(=O)c1cc(C2CCCN2C)ccn1 (stereo not drawn),88.5
17,Cn1cncc1C(=O)N1C[C@@H]2CCN(c3cnccn3)C[C@@H]2C1,-6.26
18,COc1cccc(-c2noc(-c3ccc(NCCCO)nc3)n2)c1OC,40.8
19,Cc1noc(C)c1CN1C(=O)[C@H]2CC[C@@H]1CN(Cc1nccs1)C2,-22.4
20,COCCNC(=O)c1cc(-c2cc[nH]n2)n2ccccc12,47.6
21,CC(=O)N1CCC(c2cc(C(F)(F)F)nc3nccn23)CC1,57.5
22,CC(=O)N1CCN2C(=O)N(Cc3ccc(F)cc3)C[C@H]2C1,-33.1

row,SMILES,Percent Effect [%]
1,CCOC(=O)CNC(=O)NCc1cc(C)n(-c2ccccc2OC)c1C,50
2,O=C1[C@H]2CC[C@H](CN(c3ncnc4ccsc34)C2)N1CC1CC1,90.8
3,O=C(c1cccs1)N1C[C@@H]2OCCN(CC3CCCO3)[C@@H]2C1 (stereo partly drawn),8.57
4,O=C1CC(c2cccc(Cl)c2)c2snc(C(=O)O)c2N1 (stereo not drawn),-0.952
5,CC(C)(NC(=O)c1ccc(-c2ccc(F)cc2)s1)C(N)=O,-17.8
6,Cc1nccc([C@@H]2C[C@@H]3CCN(Cc4cccs4)C[C@H]3O2)n1,-9.54
7,O=C([C@H]1CC[C@@H]2[C@@H](CCN2C2CCOCC2)O1)N1CCOCC1,5.19
8,CC(C)c1nnc(NC(=O)CSCc2cc(=O)n3ccccc3n2)s1,-12.4
9,CC(C)(C)CCNc1nccc(-c2c[nH][nH]c2=O)n1,22.8
10,CCCOC(=O)N1CCc2cccc(S(=O)(=O)N3CCOCC3)c2C1,-4.05
11,Cc1cc(F)ccc1C(=O)N1C[C@@H]2COC[C@]2(CN(C)C)C1,-28.5
12,c1ccc(OCC2C[C@@H]3[C@@H](C2)OCCN3CC2CCOCC2)nc1 (stereo partly drawn),-0.0246
13,CCn1c(SCC(=O)N2CCCC2)nc2cc(C)[nH]c2c1=O,54.6
14,Cc1cccc(C)c1Oc1ncccc1CNC(=O)C1(C)CCCNC1 (stereo not drawn),-21.7
15,COC(=O)c1sc2cccc(F)c2c1CNC(=O)C1CC1,1.9
16,COCC(=O)N1CCc2ccccc2C12CCNCC2,-33
17,c1cnc(N2CCO[C@H]3CN(CC4CCOC4)C[C@H]32)cn1 (stereo partly drawn),-2.77
18,Cc1nn(C)cc1-c1cc(C(F)F)n2nc(CCC(=O)O)nc2n1,16.4
19,c1cnc(NC[C@H]2OC[C@@H]3CCN(Cc4ccsc4)C[C@@H]32)nc1,-14
20,COc1cccc(CN2CCC3(CC2)CCN(c2ncc(C)cn2)C3)c1,-24.2
21,COc1cccc(C(=O)N2CCc3c(nc(N)[nH]c3=O)C2)c1C,79.5
22,CN1CCc2ccc(NCc3cscn3)cc2C1=O,-2.18

row,SMILES,Percent Effect [%]
1,COCCc1noc(-c2cn(Cc3ccccc3C)nn2)n1,-13.8
2,COc1ccccc1C(=O)Nc1ccc([C@@H](O)[C@H]2COCC(=O)N2)cc1,3.39
3,Cc1csc2ncc(-c3ccnc(N4CCCN(C)CC4)n3)c(=O)n12,37.9
4,O=S(=O)(NCC1CCN(c2cnccn2)CC1)c1cccs1,45.5
5,O=C(NCc1cccc(F)c1)N1CCc2ncnc(NC3CC3)c2CC1,-9.48
6,O=C(C1CC1)N1C[C@H]2CNC[C@@]2(C(=O)NCCCc2ccccc2)C1,-27.1
7,CN(C)CC(=O)N1Cc2nc(C(=O)NCc3ccncc3)oc2C1,-7.86
8,COc1cccc(CN2CCC3(COCc4cnc(N(C)C)nc43)C2)c1 (stereo not drawn),111
9,CC1CCc2nc(O)c(C(=O)NCCCN3CCN(C)CC3)cc2C1 (stereo not drawn),82.6
10,Cc1ccn2c(=O)cc(CSCC(=O)Nc3nnc(C(C)C)s3)nc2c1,-42
11,O=C(c1cnccn1)N1CCN2C[C@H](Oc3cccc(F)c3)C[C@H]2C1,-42.7
12,CC(C)c1noc(CC[C@@H]2CCCN3CCCC[C@H]23)n1,-17.9
13,O=C(O)[C@]12CCCN(Cc3cccnc3)[C@@H]1CCN(c1cnccn1)C2,10.4
14,CCc1cnc(N2C[C@H]3C[C@H](C(=O)N(C)C)[C@@H](C2)O3)nc1,-7.42
15,O=C(c1cc2cc(F)ccc2[nH]1)N1CCC(Nc2cccnn2)CC1,-12.9
16,CN(C)C(=O)C1CCN(c2cncc(-n3cccn3)n2)CC1,9.49
17,Cc1cccc(CN2C(=O)CC[C@@H]3[C@H]2CCN3C(=O)c2ccsc2)n1,-13.6
18,CS(=O)(=O)CCSc1n[nH]c(-c2ccc3c(c2)CCC3)n1,1.98
19,COc1cccc(-c2noc(-c3ccc(NCC4CC4)nc3)n2)c1OC,36.1
20,Cc1cccc(CN2C[C@@H]3CCCO[C@@H]3[C@H](Nc3ccccn3)C2)n1,-13.2
